Hits are enriched below; roughly 2% of the tested compounds scored in any of these assays.
Jurkat NFkB inh – inhibitors of the PMA/ionomycin-induced NF-kB reporter in Jurkat cells; PMA/ionomycin-induced NF-kB luciferase reporter, luminescence; inhibition, % at 4 µM; hit rate 0.53% among 330,000; in the data active means inhibition above about 50%
NR2F2 inh – NR2F2 (human) inhibition, primary screen | inhibition, % at 8.6 µM | HEK293T NGFI-A luciferase reporter, luminescence | hit rate 0.7% among 370,000 | P24468;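 active means inhibition above a per-plate cutoff, mean inhibition of test wells between control levels plus 3 SD, cut at about 38% in these data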;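 further: cells cotransfected with COUP-TFII expression vector driving the NGFI-A reporter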
Gli-Sufu block – Gli-Sufu pathway antagonism. Sufu-KO-LIGHT fibroblasts, Gli luciferase reporter luminescence. inhibition, % at 5 µM. hit rate 0.74% among 340,000. AID 588413;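 active means inhibition above about 55%, limit read from the data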
GalR3 antagonist – blocks the human galanin receptor 3; hit rate 0.44% among 360,000; HEK293 GalR3-CNG cAMP membrane potential fluorescence; galR3 body fused to GalR1 C-terminus; inhibition, % at 3 µM; AID 651719;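 active means inhibition above the screen-wide average plus 3 SD, cut at about 13% in these data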;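 further: forskolin and galanin both at EC90 stimulate the cells; cAMP rise reported by CNG channel membrane potential dye signal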
Target sequence (O60755 1-299 limits assumed): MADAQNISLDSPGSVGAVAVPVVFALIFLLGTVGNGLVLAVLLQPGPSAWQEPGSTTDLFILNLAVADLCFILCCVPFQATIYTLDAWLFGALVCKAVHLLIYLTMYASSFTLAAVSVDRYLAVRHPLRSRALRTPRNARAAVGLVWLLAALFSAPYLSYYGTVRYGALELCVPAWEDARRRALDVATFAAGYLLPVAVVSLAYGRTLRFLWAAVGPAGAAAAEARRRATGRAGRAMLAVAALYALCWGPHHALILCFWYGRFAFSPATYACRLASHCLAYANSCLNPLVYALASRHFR
697 NFkB inh – inhibitors of the PMA/ionomycin-induced NF-kB reporter in 697 B cells | 697 B-cell NF-kB luciferase reporter, 16 h | inhibition, % at 4 µM | hit rate 0.33% among 330,000; in the data active means inhibition above about 35%
Gli antag conf – confirmation of Gli-SUFU pathway antagonists | shares compounds with Gli-Sufu block | Sufu-KO-LIGHT cells, Gli luciferase reporter, luminescence | inhibition, % at 5 µM | hit rate 40% among 2,500 | AID 602428;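 active means mean inhibition at 5 µM reaching about 45%, limit read from the data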
SufuKO cytotox – cytotoxic in Gli-SUFU antagonist counter-screen; cytotoxicity, % at 5 µM; shares compounds with Gli-Sufu block; Sufu-KO-LIGHT cells cytotoxicity, ATP luminescence; hit rate 32% among 2,500;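 active means mean cytotoxicity at 5 µM above about 25%, limit read from the data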;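 further: cells exposed to compound overnight for roughly 16 to 18 hours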
Wnt3a cs – inhibits Wnt3a reporter, counter-screen for Gli-SUFU antagonists; shares compounds with Gli-Sufu block; Wnt-LIGHT cells, Wnt3a-driven luciferase reporter, luminescence; inhibition, % at 6.25 µM; hit rate 20% among 2,500; AID 651995;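 active means mean inhibition above about 25%, limit read from the data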
Hits are given with their value; i = inactive; nt = no result shown.

SMILES	Jurkat NFkB inh	NR2F2 inh	Gli-Sufu block	GalR3 antagonist	697 NFkB inh	Gli antag conf	SufuKO cytotox	Wnt3a cs
CC(=O)c1cc(-c2cccc(C(C)C)c2)c(=O)n2c1CCC2	nt	i	nt	nt	nt	nt	nt	nt
COC(=O)[C@@]12CCCCN1[C@H](c1ccc(-c3ccccc3)cc1)[C@@H]1C(=O)N(C)C(=O)[C@@H]12	i	i	83	i	i	i	i	25
CCOC(=O)c1c(NC(=O)COC(=O)c2cc(OC)c(OC)cc2[N+](=O)[O-])sc(C)c1CC	i	i	i	i	i	nt	nt	nt
Cc1cn([C@@H](CCCCNC(=O)OC(C)(C)C)C(=O)NCCCCCCCCCCC(=O)N2CCN(C(=O)OC(C)(C)C)CC2)nn1	i	nt	60	nt	i	59	36	i
O=C(Nc1ccc2c(c1)OCO2)OC1CC2CC1[C@H]1CCCCN1[C@H]2Cc1ccccc1 (stereo not given in full)	nt	i	nt	nt	nt	nt	nt	nt
O=C(OCc1ccccc1)[C@H](Cc1ccccc1)NC(=O)[C@@H]1CC=C[C@@H]2CCN(C3CCCCC3)C(=O)[C@@H]21	nt	i	nt	nt	nt	nt	nt	nt
O=C(CN1C(=O)c2ccccc2C1=O)Nc1cccnc1	i	i	64	i	i	i	i	i
CCOC(=O)c1c(NC(=O)C[n+]2ccc(Cc3ccccc3)cc2)sc(C)c1C	i	i	i	i	i	i	i	i
CCCC1CCC2(CC1)CCC2OC(=S)Nc1cccc(C(F)(F)F)c1 (stereo not given)	nt	i	nt	nt	nt	nt	nt	nt
COc1cccc(-c2nc(NCCN3CCOCC3)c3ccccc3n2)c1O	i	i	98.4	i	i	i	i	i
N#CCSc1nnc(-c2ccc(S(=O)(=O)N3CCOCC3)cc2)n1CC1CCCO1 (stereo not given)	i	i	94.0	i	i	i	i	i
COc1ccccc1NC(=O)CN(c1ccc(C)cc1)S(=O)(=O)c1c(C)n[nH]c1C	i	i	55.7	i	i	i	i	i
c1ccc(Cn2c(-c3ccccc3)c[n+]3c2SCCC3)cc1	i	i	70	i	i	67	37	i
CC(c1ccc(F)cc1)n1c(-c2ccc3ccccc3n2)n[nH]c1=S (stereo not given)	i	i	i	i	i	nt	nt	nt
COc1cc2c(cc1OC)C(COc1ccccc1OC)N(C(=O)c1ccco1)CC2 (stereo not given)	i	i	61.6	i	i	i	i	i
CC[n+]1c(/C=C/N(C)c2ccccc2)oc2ccc(Cl)cc21	i	i	79	i	i	83	27	39
CCOC(=O)[C@]12CCCC=C1N(CCCOC)C(=O)[C@@H]2CC(=O)N1CCSCC1	nt	i	nt	nt	nt	nt	nt	nt
O=C(OCc1csc(-c2ccccc2)n1)c1cccs1	i	i	i	i	i	nt	nt	nt
O=C(CCNC(=O)C1CCN(S(=O)(=O)c2ccc(F)cc2)CC1)NCc1ccc(F)cc1	i	i	i	i	i	nt	nt	nt
COc1ccccc1C(=O)NC(=S)/C=C1/N(C)c2ccccc2C1(C)C	i	i	78	i	i	i	26	i
CC(=O)c1cc(-c2cccc(C#N)c2)c(=O)n2c1CCC2	nt	i	nt	nt	nt	nt	nt	nt
Oc1ccc(/C=N/Nc2nc(N3CCCC3)nc(N3CCCC3)n2)cc1O	i	i	64	i	i	51	i	83
COc1ccccc1C(=O)NC1CCCCN(Cc2ccc(Cl)cc2)C1=O (stereo not given)	nt	i	nt	nt	nt	nt	nt	nt
O=S(=O)(NCc1ccncc1)c1ccc(S(=O)(=O)NCC2CCCO2)cc1 (stereo not given)	i	i	i	i	i	i	i	25.7
CC(=O)c1cnc(Nc2ccccc2)s1	i	i	56.9	i	i	i	i	i
Oc1cccc(Nc2nc(NCC3CCCO3)c3ccccc3n2)c1 (stereo not given)	i	nt	i	nt	i	nt	nt	nt
Cc1cc(C)cc(NC(=O)NCCCN2CCN(c3ccc(F)cc3)CC2)c1	nt	i	nt	nt	nt	nt	nt	nt
CC1(C)C=C2C(N(CC3CC3)C(=N)N2C(=O)OCc2ccccc2)n2c(=O)n(-c3ccccc3)c(=O)n21 (stereo not given)	nt	i	nt	nt	nt	nt	nt	nt

Screens: PubChem BioAssay, several laboratories
